The nature of assay [1]: antimalarial activity against Dd2 strain (AID 2302;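 active = growth inhibition above 50% at the single 2 µM test dose, taken to imply half-maximal potency below 2 µM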;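 note: 0% = DMSO untreated growth and 100% = chloroquine plus artemisinin killed control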). Particulars: P. falciparum Dd2 in RBCs, LDH growth readout, 72 h; at 2 µM; stronger effect = higher value.
Assay [2] in a line: HepG2 cytotoxicity, primary screen, cytotoxicity control for P. falciparum antimalarial project, cell-based, ATP luminescence (AID 2303;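 active = inhibition above 50%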;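 note: 0% = DMSO wells and 100% = digitonin-killed cells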). Particulars: HepG2 viability, 24-48 h, at 10 µM, stronger effect = higher value.
The target of assay [3] is L-lactate dehydrogenase (Plasmodium falciparum (isolate CDC / Honduras)) (UniProt Q27743). Description: PfLDH activity inhibition – cell lysate, 3D7 strain, counter-screen for P. falciparum growth inhibition project (AID 2304).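 Note: 0% = vehicle and 100% = reference inhibitor.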 Particulars: P. falciparum 3D7 crude extract, LDH APAD/NBT absorbance; at 2 µM; stronger effect = higher value.
Sequence of L-lactate dehydrogenase (Plasmodium falciparum (isolate CDC / Honduras)) (Q27743 whole entry, looked up): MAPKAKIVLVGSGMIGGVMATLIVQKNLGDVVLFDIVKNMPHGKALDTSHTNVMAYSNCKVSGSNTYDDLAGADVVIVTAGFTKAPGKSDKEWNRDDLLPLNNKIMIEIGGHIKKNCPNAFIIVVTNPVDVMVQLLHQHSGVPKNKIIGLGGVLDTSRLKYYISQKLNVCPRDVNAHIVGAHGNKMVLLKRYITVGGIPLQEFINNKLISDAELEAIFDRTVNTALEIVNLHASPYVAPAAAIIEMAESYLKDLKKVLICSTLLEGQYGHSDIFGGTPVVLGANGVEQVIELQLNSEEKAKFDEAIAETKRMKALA
Assay [4] is described as follows: inhibition of 3D7 malaria parasite growth – strain 3D7 (AID 2306).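 Note: 0% = DMSO wells and 100% = chloroquine plus artemisinin control wells.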 The note with it: P. falciparum 3D7 erythrocytic growth, LDH absorbance, 72 h; at 2 µM; stronger effect = higher value.
For assay [5], the target named is Huntingtin (Homo sapiens) (UniProt P42858). Description: inhibitors of mutant Htt aggregation in vitro, dose response, QA1 (AID 1584). The note with it: in vitro mutant huntingtin aggregation assay; confirmation test; at 10 µM; stronger effect = lower value.
Sequence of Huntingtin (Homo sapiens) (P42858 whole entry, looked up): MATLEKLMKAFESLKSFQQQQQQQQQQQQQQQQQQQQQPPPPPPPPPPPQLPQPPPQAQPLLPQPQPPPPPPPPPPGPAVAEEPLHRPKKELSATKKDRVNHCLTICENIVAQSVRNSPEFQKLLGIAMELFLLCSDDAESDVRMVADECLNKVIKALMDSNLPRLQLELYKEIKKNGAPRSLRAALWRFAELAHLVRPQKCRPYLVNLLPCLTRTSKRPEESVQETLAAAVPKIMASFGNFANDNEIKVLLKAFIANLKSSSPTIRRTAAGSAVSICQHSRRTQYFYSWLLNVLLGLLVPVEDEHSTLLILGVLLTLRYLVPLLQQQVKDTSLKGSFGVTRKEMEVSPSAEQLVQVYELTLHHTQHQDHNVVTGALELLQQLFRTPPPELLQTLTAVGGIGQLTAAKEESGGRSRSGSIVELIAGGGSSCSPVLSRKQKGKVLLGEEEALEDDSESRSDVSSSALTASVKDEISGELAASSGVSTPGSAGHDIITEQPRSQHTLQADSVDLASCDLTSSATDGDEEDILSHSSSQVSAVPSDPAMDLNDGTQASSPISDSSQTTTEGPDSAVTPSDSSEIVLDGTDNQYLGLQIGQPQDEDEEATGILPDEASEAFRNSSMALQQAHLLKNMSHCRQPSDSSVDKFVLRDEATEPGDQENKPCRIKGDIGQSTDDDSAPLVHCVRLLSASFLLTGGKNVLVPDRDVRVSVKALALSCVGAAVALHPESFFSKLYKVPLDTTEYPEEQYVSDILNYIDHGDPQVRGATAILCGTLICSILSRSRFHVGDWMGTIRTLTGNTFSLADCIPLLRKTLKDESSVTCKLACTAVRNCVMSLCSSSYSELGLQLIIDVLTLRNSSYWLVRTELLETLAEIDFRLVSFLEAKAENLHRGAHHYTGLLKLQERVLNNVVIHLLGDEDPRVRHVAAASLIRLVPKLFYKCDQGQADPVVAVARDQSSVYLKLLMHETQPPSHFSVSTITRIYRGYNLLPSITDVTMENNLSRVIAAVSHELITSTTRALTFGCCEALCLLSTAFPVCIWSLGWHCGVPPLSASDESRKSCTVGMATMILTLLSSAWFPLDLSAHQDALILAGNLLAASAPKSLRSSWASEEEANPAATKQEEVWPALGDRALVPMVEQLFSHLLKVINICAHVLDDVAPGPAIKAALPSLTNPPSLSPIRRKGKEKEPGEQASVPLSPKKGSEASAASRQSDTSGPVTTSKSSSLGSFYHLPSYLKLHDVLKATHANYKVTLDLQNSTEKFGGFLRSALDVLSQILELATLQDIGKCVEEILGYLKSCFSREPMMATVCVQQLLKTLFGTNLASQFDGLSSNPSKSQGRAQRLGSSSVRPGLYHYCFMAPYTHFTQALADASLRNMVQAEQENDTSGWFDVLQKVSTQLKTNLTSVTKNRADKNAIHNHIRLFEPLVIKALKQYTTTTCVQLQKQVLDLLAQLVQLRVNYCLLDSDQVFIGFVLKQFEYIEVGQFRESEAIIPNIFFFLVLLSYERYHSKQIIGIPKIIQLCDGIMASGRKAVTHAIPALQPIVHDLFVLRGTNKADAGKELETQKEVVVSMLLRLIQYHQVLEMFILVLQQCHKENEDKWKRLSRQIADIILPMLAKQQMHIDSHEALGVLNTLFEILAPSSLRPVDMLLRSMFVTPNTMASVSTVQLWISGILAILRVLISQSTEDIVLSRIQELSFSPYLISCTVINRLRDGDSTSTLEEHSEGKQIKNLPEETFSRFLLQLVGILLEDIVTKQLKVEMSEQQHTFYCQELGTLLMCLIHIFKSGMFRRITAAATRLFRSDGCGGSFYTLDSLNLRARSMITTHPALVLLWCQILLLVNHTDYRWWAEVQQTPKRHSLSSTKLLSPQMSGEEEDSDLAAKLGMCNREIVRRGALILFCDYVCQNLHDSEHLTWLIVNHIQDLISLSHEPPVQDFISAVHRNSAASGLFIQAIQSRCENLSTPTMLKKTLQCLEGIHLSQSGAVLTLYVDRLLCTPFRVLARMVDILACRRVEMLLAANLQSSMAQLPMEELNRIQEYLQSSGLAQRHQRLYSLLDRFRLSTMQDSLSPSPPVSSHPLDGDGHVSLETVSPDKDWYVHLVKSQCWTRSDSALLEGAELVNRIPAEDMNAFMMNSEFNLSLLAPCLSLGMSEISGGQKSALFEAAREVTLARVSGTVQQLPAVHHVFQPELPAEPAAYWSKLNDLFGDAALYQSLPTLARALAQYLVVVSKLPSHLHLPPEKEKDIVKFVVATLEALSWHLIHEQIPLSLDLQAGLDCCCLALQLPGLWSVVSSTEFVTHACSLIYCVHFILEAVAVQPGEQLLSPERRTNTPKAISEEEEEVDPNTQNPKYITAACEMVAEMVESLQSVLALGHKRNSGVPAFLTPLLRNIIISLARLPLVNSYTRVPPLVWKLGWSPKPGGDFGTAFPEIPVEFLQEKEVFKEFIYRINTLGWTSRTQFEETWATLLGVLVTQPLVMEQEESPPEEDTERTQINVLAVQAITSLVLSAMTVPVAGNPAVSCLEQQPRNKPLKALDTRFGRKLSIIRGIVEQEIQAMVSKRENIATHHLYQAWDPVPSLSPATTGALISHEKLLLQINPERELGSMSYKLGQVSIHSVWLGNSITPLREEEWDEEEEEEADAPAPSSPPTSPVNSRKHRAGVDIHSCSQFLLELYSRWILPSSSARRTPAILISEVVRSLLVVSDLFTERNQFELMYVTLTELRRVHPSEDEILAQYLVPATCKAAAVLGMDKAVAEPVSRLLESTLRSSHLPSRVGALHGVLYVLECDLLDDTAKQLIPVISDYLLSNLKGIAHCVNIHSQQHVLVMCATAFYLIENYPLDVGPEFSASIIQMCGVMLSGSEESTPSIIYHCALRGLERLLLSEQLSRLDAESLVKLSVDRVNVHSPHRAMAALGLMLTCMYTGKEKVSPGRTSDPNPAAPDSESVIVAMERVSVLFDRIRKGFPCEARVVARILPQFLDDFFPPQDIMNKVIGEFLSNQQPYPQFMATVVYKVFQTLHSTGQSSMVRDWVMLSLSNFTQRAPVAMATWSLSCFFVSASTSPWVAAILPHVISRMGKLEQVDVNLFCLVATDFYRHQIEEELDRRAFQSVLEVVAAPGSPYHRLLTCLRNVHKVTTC
Assay [6] is described as follows: protection against mutant huntingtin cytotoxicity, PC12 cells, LDH release (AID 1610). The note with it: PC12 mutant huntingtin toxicity, final LDH at 4 uM, stronger effect = lower value.

Results filed as inconclusive are left out. Calls of active or inactive are those of the source. Unless noted, the rule behind the calls is not given here.

In the case of `COc1ccc(C[C@H]2NC[C@H](O)[C@H]2OC(C)=O)cc1`, the growth inhibition in assay [1] was 98% (active); in assay [4], 100% (active). Moreover, the inhibition in assay [2] is 39% (inactive); in assay [3] it was 6% (inactive).

`O=C1C=CC(=O)c2c(O)cccc21`: in assay [5], the aggregation ratio was 0.312.

In the case of `O=C1C=C2C(=CCOC2O)O1` (stereo unspecified), the normalised LDH release in assay [6] was determined as 0.848.
